Only some compounds are listed: those with a hit (about 11% of all), similar ones and a draw of the others.
AMA1-RON2 inh: qHTS for Inhibitors of AMA1-RON; Towards Development of Antimalarial Drug Lead: Primary Screen. hit rate 0.2% among 360,000. AlphaScreen AMA1-biotinylated RON2 peptide binding. Plasmodium falciparum AMA1 (3D7) - RON2 peptide interaction. AID 720542, 2013. Potency, µM (doses to about 58.2 µM), inactives show at the top dose activity change, negative = inhibition, actives largely listed as inhibitors;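 note: 0% = vehicle wells and -100% = peptide control; nearly all actives have a fitted effect of over 45% in size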
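AMA1 (3D7) with his tag at 25 nM final met compounds first, then biotinylated RON2 peptide at 25 nM; detection used donor plus acceptor beads, 10 µg/mL apiece, read by AlphaScreen after 30 min at room temperature.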
Sm TGR inh: qHTS Assay for the Inhibitors of Schistosoma Mansoni Peroxiredoxins; purified TGR, DTNB reduction, TNB absorbance 405 nm; Potency, µM (top dose mostly 114 µM), for the others: top-dose activity change, negative = inhibition, actives largely listed as inhibitors; AID 485364, 2010; hit rate 3% among 360,000; note: % is set by controls: 0 for no effect and ±100 for the full control effect; nearly all actives have a fitted effect of over 60% in size
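Kinetic colorimetric format: TGR-catalysed, NADPH-driven DTNB reduction monitored via TNB absorbance. Enzyme dispensed at 20 nM; compound exposure 15 min at room temperature before reaction start.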
Pf growth 48h: Primary qHTS for delayed death inhibitors of the malarial parasite plastid, 48 hour incubation | Potency, µM (titrated, usually from 28.7 µM), for inactives: at the highest dose activity change, negative = inhibition, hits mostly inhibitors | hit rate 5.9% among 310,000 | P. falciparum luciferase growth in erythrocytes, 48 h; note: % is set by controls: 0 for no effect and ±100 for the full control effect
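First compound was added to culture medium, then infected red cells at 0.1% parasitemia and 2% hematocrit (final). After incubation at 37 C under 5% CO2, luciferase detection reagent was dispensed and light output recorded.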
NS1 function inh: qHTS Assay for Inhibitors of Influenza NS1 Protein Function; Potency, µM (highest dose often 46.1 µM), without a hit: at the highest dose activity, positive = more growth; hit rate 0.4% among 270,000; AID 2326, 2010; calls by dose curve; note: actives are rising curves; nearly all actives have a fitted effect of over 50% in size
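S. cerevisiae expressing influenza A NS1, grown in glucose, washed, then diluted 1:100 into pH 6.0 -URA galactose medium with 23 nl compound. Growth recovery read as OD600; NS1-free strain serves as control.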
Pf growth 96h: Primary qHTS for delayed death inhibitors of the malarial parasite plastid, 96 hour incubation | P. falciparum luciferase reporter growth, 96 h | hit rate 6.9% among 320,000 | Potency, µM (titrated, usually from 28.7 µM), for inactives: at the top dose activity change, negative = inhibition, hits mostly inhibitors; note: % is set by controls: 0 for no effect and ±100 for the full control effect
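Plates of compound plus infected erythrocytes (2% hematocrit, 0.05% parasitemia final) incubate 96 hours, 37 C, 5% CO2. Detection reagent added; reduced luminescence from the parasites' luciferase reporter flags inhibition.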
* marks the source's active call; other numbers are inactive results; ? = inconclusive; nt = no result given; [ ] = remark or other dose. Unless noted, calls come from the whole dose curve; as a rule, active = well fitted curve in the direction sought with a large enough effect; inconclusive = small, poorly fitted or top-dose-only effect, or another doubt; inactive = no such curve, though single readings can be large; an effect the other way counts as inactive or inconclusive. Potency is the fitted concentration of half-maximal effect.

SMILES | AMA1-RON2 inh | Sm TGR inh | Pf growth 48h | NS1 function inh | Pf growth 96h
CC(C)(C)OC(=O)N1CCC[C@H]1c1nnc(SC/C=C/c2ccccc2)o1 | -6% | ? | 10µM* | -41% | ?
CC1(c2ccccc2)NC(=O)N(CC(=O)Nc2ccccc2C(=O)N2CCCCC2)C1=O (stereo not given) | -8% | 0% | -16% | nt | 7%
COC(=O)C(C)(C(=O)OC)c1ccc(C(F)(F)F)cc1[N+](=O)[O-] | -15% | 5% | -16% | 1% | -4%
Cc1cc(C)c(CN2CCN(Cc3ccc(C)o3)C(CCO)C2)c(-n2cccn2)c1 (stereo not given) | -4% | ? | -17% | 0% | ?
CCOc1ccc(C(=O)NC(=S)N(Cc2ccccc2)Cc2ccccc2)cc1 | 31% | 8% | ? | 0% | 2.6µM*
COc1cccc(NC(=S)NCc2ccncc2)c1 | -2%[11.6 µM] | ? | 6% | 3% | 8.3µM*
O=C(NCCSc1c(-c2ccc(F)cc2)[nH]c2ccccc12)c1ccc(S(=O)(=O)N2CCOCC2)cc1 | nt | 2% | nt | nt | nt
Cc1cccc(CCNC(=O)c2cccc(NC3=NC4CS(=O)(=O)CC4S3)c2)c1 (stereo not given) | 13% | -2% | 2% | 13% | 15µM*
CN1CCN(C(=S)NC(=O)c2cccc(S(=O)(=O)N(C)C)c2)CC1 | 27% | 53% | 83% | nt | ?
O=C(CNCC1CCCO1)Nc1ccc([N+](=O)[O-])cc1C(=O)Nc1ccccc1F (stereo not given) | 123% | -2% | ? | -1% | 5.9µM*
O=C(CCCOc1ccc(Cl)cc1Cl)NC(Cc1ccccc1)C(=O)O (stereo not given) | -1% | nt | nt | nt | nt
COc1ccccc1S(=O)(=O)N(C)C[C@H]1OCc2cn(nn2)CCCC(=O)N([C@H](C)CO)C[C@@H]1C | 1% | nt | nt | nt | nt
COC(=O)CNC(c1ccccc1)c1cc(Br)ccc1NC(=O)c1ccccc1 (stereo not given) | nt | 5% | nt | nt | nt
CCOc1ccc2c(c1)c(C(C)=O)c(C)n2Cc1ccco1 | -3% | 10µM* | -3% | 2% | 4%
COc1ccc(N(CC(=O)Nc2ccccc2C(=O)N2CCOCC2)S(=O)(=O)c2ccc(F)cc2)cc1 | -3% | 10% | -1% | -14% | 10µM*
COc1cccc(NC(=O)Nc2ccncc2)c1 | 4% | 3% | 10µM* | 5% | -6%
COCCNC(=S)N1CCN(c2nc(-c3ccccc3)cs2)CC1 | -20% | 7% | 3% | 7% | 12µM*
CCCCOc1ccc(C2C3CN(C(=O)OCC)CC=C3C(C#N)=C(N)C2(C#N)C#N)cc1OC (stereo not given) | 4% | 0% | 12µM* | -34% | nt
CCCc1cc(N2CCN(c3ccccc3F)CC2)n2cnnc2n1 | nt | 0% | nt | nt | nt
COc1ccc(-n2nnnc2SCC#CCO)cc1 | -1% | 4% | -6% | -12% | 0.47µM*
CCOc1ccc(NC(=O)CN(C)C(=O)C2CCCO2)cc1OCC (stereo not given) | 0% | -13% | -6% | nt | 34%
CCCCNC(=O)C[C@@H]1C[C@@]2(C(=O)OCC)CCCC=C2N(CCC2=CCCCC2)C1=O | -13% | nt | nt | nt | nt
CCCCN(C(=O)C1=NN(c2ccccc2)C(=O)CC1)c1c(N)n(CCC)c(=O)[nH]c1=O | -6% | nt | nt | nt | nt
COc1ccccc1CCn1c(N)c(C#N)c2nc3ccccc3nc21 | 20% | -9% | 9.3µM* | 12% | ?
CCN1CCc2c(C#N)c(N3CCCCC3)nc(N3CCOCC3)c2C1 | 13% | 2% | ? | -3% | ?
SMILES | AMA1-RON2 inh | Sm TGR inh | Pf growth 48h | NS1 function inh | Pf growth 96h
COc1cc(C(CCN2CCCCC2)c2c(OC)cc(OC)c3c(-c4ccccc4)cc(=O)oc23)cc(OC)c1OC (stereo not given) | -18% | 45µM* | 10µM* | -6% | 5.9µM*
COc1ccc(NC(=O)c2nnn(CC(=O)Nc3cc(C)cc(C)c3)c2N)c(OC)c1 | nt | -7% | nt | nt | nt
Cc1ccc(NC(=O)c2ccc(CNc3c(N4CCC(C)CC4)c(=O)c3=O)cc2)cc1 | 14% | -3% | ? | -4% | ?
O=C(O)c1ccc2c(c1)C(=O)N([C@H](Cc1ccc(O)c(O)c1)C(=O)O)C2=O | nt | 13µM* | -1% | nt | -5%
O=C(CN1C(=O)CCS(=O)(=O)c2ccccc21)Nc1ccccc1F | 0% | -15% | -22% | 1% | 5%
Cc1ccccc1-c1n[nH]c(=S)o1 | 9% | 4% | 22% | -211% | 12%
COc1cccc(N2C(=O)CC(N3CCC(c4nc5ccccc5[nH]4)CC3)C2=O)c1 (stereo not given) | 21% | -15% | 0% | -78% | 0%
S=C(NCc1ccco1)N1CCN(c2ccc(Cl)cc2)CC1 | 6% | nt | -10% | 2% | ?
COc1ccc(OC)c(NC(=S)N2CCC(C(O)(c3ccccc3)c3ccccc3)CC2)c1 | -5% | -2% | 9.3µM* | ? | ?
COc1ccc(/C=C/C2=CC(C)(C)NC(=S)N2)cc1 | 35% | 2.5µM* | ? | nt | 9.3µM*
CCN(C[C@H]1N[C@@](CC)(C(=O)OC)[C@H]2C(=O)N(C)C(=O)[C@@H]12)C(=O)COc1ccccc1 | 0% | nt | nt | nt | nt
CCOC(=O)c1cc2[nH]c3ccccc3c2[n+](-c2ccc([N+](=O)[O-])cc2)c1C | 8% | 8% | 2.6µM* | 18% | ?
COc1ccc(OC)c(CCNC(=O)c2ccc(CS(=O)Cc3cccc(Cl)c3)o2)c1 (stereo not given) | -1% | -12% | ? | -1% | 4.1µM*
Cc1cc(C)c2nc(C)cc(N/N=C/c3ccc(O)cc3)c2c1 | -24% | 1% | 0.13µM* | -15% | -2%
CN1CCc2nc(SCc3ccccc3Br)c(C#N)cc2C1 | -11% | 22µM* | ? | 7% | 13%
CC(=O)Oc1ccc(-c2nc3ccccc3c(=O)o2)cc1 | -7% | 3% | ? | 17% | 17%
O=[N+]([O-])c1ccc2c(c1)CO[C@@]21O[C@H](CCO)C[C@H](O)[C@H]1O | 45% | nt | nt | nt | nt
CN1CCN(/N=C/c2c3ccccc3c(Cl)c3ccccc23)CC1 | ? | ? | -12% | nt | -12%
CC(C)c1ccc(C2/C(=C(/O)c3ccc(F)cc3)C(=O)C(=O)N2CCCN2CCOCC2)cc1 (stereo not given) | 7% | ? | 0% | 15% | 155%
O=C(/C=C/c1ccc(S(=O)(=O)NCc2ccco2)cc1)N1CCN(c2ccccc2)CC1 | -1% | -27% | ? | nt | 3.7µM*
CCOc1ccc(/C=C2\SC(=S)N(N3C(=O)C4CC4C3=O)C2=O)cc1 (stereo not given) | 30% | -2% | 4.1µM* | 0% | -7%
Cc1ccc(-n2ncc3c2CC(C)(C)CC3NC(=O)CCn2cncn2)cc1 (stereo not given) | 21% | 0% | -6% | 9% | 10µM*

Source: PubChem BioAssay
